Source: PubChem BioAssay
USP30 inh – blocks human USP30 ubiquitin-rhodamine cleavage. Q70CQ3. purified USP30, Ub-rhodamine cleavage fluorescence. inhibition, % at 25 µM. 47,000 tested, 5.3% active
Target sequence (Q70CQ3 whole entry, looked up): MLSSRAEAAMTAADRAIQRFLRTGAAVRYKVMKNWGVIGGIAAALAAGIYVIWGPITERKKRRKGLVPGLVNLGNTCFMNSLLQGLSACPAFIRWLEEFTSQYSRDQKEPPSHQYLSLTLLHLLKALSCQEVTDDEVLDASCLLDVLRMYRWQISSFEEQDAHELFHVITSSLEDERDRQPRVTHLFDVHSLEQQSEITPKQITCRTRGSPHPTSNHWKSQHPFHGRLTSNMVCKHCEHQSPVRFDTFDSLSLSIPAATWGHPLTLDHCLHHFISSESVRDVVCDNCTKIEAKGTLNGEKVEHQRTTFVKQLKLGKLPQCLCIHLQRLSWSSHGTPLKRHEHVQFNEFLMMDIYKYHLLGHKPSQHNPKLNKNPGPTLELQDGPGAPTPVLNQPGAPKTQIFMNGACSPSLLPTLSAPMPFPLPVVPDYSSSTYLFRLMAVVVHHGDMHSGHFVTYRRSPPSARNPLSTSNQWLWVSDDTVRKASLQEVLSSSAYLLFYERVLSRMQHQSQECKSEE
USP17 inh – blocks human USP17 ubiquitin-rhodamine cleavage; 47,000 tested, 6.5% active; inhibition, % at 50 µM; A8MUK1; purified USP17, Ub-rhodamine cleavage fluorescence, 3 h
USP28 block – blocks human USP28 ubiquitin-rhodamine cleavage; Q96RU2; purified USP28, Ub-rhodamine cleavage fluorescence, 30 min; inhibition, % at 25 µM; 47,000 tested, 3% active
Hits are given with their value; – = inactive; · = no result shown. Most compounds without a hit are left out; they make up all but 11% or so of the library. No stated cut-off is given here; in the data, active means inhibition above about 30%; inactive means the rest.

SMILES | USP30 inh | USP17 inh | USP28 block
Cc1c(O)c(O)c2c(c1O)COC2 | – | 39 | –
Cc1ccc(CNC(=O)c2c(C)oc3nc[nH]c(=O)c23)cc1 | – | – | –
OCCCNc1ncnc2c1cnn2-c1cccc(Cl)c1 | – | – | –
COc1ccc(C(=O)N2CCC(c3ccnc4ncnn34)CC2)cc1Cn1nc(C)cc1C | – | – | –
COc1ccc(C(=O)Nc2cccc(-c3nc4cccnc4s3)c2)cc1OC | · | – | ·
Cn1c(SCC(=O)N2CCCCC2)nnc1-c1ccc2c(c1)OCCO2 | – | – | –
CCCn1c(=O)c2nscc2n(CC(=O)Nc2ccc(F)c(F)c2)c1=O | – | – | –
O=C(NCCN1CCOCC1)c1cn2cc(Cl)ccc2n1 | – | – | –
COc1ccc(CC(=O)Nc2cccc(-c3cn4cccnc4n3)c2)cc1 | – | 31 | –
CC(C)c1ccc(N(C(=O)C2COc3ccccc3O2)c2nc3ccccc3s2)cc1 (centres undefined) | – | – | –
CCC(=O)Nc1c(C)noc1/C=C\c1ccc(S(=O)(=O)Nc2ccccc2CC)cc1 | – | – | –
CCOC(=O)COc1nc(-c2ccccc2)cc(-c2cccs2)c1C#N | – | – | –
O=C(NCCc1nc(-c2ccc3c(c2)OCO3)n[nH]1)c1cccc(Br)c1 | – | 38 | –
COc1cccc(Cn2nc3n(CC(C)C)c(=O)c4ccc(C(=O)NCC(C)C)cc4n3c2=O)c1 | 65 | 39 | –
COc1ccc(-c2cc(C(=O)NCCN3CCCCCC3)[nH]n2)cc1 | – | – | –
O=C(O)CSc1nnc(-c2ccc(Br)cc2)n1Cc1ccco1 | – | – | –
O=C1CC(C(=O)Nc2cccc(F)c2)n2nc(SCc3ccccc3)nc2N1 (centres undefined) | 43 | – | –
CC(C)(C)OC(=O)N1CCC(CC2(C(N)=O)CCCN2)CC1 (centres undefined) | – | – | –
COc1ccc(C)cc1N1CC(C)Cn2c1nc1c2c(=O)n(CCN2CCCCC2)c(=O)n1C (centres undefined) | – | – | –
Nc1c(-c2ccncc2)nsc1C(=O)N1CCN(c2cccc(Cl)c2)CC1 | – | – | –
COc1cc(C(=O)Nc2cccc(CCc3nc4ccc(C)cc4[nH]3)c2)cc(OC)c1OC | – | – | –
Cc1nc(SCC(=O)Nc2cc(Cl)ccc2C)c2oc3ccccc3c2n1 | 53 | – | –
CC1CCC(NC(=O)C2CCN(S(=O)(=O)c3ccc4c(c3)OCCCO4)CC2)CC1 (centres undefined) | – | – | –
O=C1COc2ccc(S(=O)(=O)N3CCCC(C(=O)NCc4ccccc4)C3)cc2N1 (centres undefined) | – | – | –
CCc1nnc(-c2ccc(=O)n(CC(=O)N3CCN(c4cccc(C)c4C)CC3)c2)o1 | – | – | –
SMILES | USP30 inh | USP17 inh | USP28 block
CCNC(=O)C1(Cc2cc(-c3ccccc3)no2)CCCN(C(=O)c2ccccc2)C1 (centres undefined) | – | – | –
O=C(Cc1c(C(=O)O)[nH]c2ccccc12)NC1CCCc2ccccc21 (centres undefined) | – | – | –
CCc1ccc(NC(=O)C2CN(S(C)(=O)=O)c3ccccc3O2)cc1 (centres undefined) | – | – | –
CC1CCN(C(=O)CSc2nc(N)c3c4c(sc3n2)CN(C)CC4)CC1 | – | – | –
O=C(COc1ccc(Cl)cc1)NCc1nnc(SCC(=O)NCc2ccc3c(c2)OCO3)o1 | – | 70 | –
COc1ccc(-n2cc(C(=O)NCCc3ccc(F)cc3)nn2)cc1 | – | – | –
Cc1ccc(NC(=O)Cn2cc(-c3nc(C4CC4)no3)ccc2=O)cc1 | 36 | – | –
CCc1noc(-c2ccc(OCC(=O)Nc3ccc(C)cc3C)cc2)n1 | – | 51 | –
Cc1nc(NCc2ccccc2F)ncc1C(=O)NCc1ccccc1 | – | 46 | –
COc1cc(CN2C[C@@H](c3ccc(F)cc3)[C@H](c3cc(C(F)F)n[nH]3)C2)cc(OC)c1 | – | – | –
Cc1ccc(Nc2nc(C(=O)NCCCN3CCCC3=O)cc3occc23)cc1Cl | – | – | –
N#Cc1c(-c2ccc(Cl)cc2)cc(-c2cccs2)nc1N | – | 38.2 | –
CC1=C(C(=O)N2CCOCC2)C(c2cccs2)n2c(nc3ccccc32)N1 (centres undefined) | – | – | –
CC1=C(C(N)=O)C(c2cccs2)n2nc(-c3ccncc3)nc2N1 (centres undefined) | – | – | –
Cc1cc(N2CCN(c3ncccn3)CC2)nc2ccc(NC(=O)c3ccco3)cc12 | 58 | 67 | 68
COc1ccccc1-c1ccc(SCC(=O)Nc2ccc3c(c2)OCCO3)nn1 | 40 | – | 80
Cc1sc2ncn3c(=O)n(CC(=O)Nc4ccc(F)cc4)nc3c2c1C | – | – | –
CCOc1cc(CN2CCCC(c3ncc(Cl)cc3S(C)(=O)=O)C2)ccc1O (centres undefined) | – | – | –
O=C(Nc1ccc(-c2nccs2)cc1)c1ccccc1Cl | – | – | –
COc1cc2[nH]c(=O)n(Cc3ccc(C(=O)N4CCN(C5CCCCC5)CC4)cc3)c(=O)c2cc1OC | 33 | – | –
CCN(CCNS(=O)(=O)c1ccc2c(c1)NC(=O)C(C)CS2)Cc1ccccc1 (centres undefined) | – | – | –
Cc1cc(/C=C2/C(=N)N3C(c4ccccc4)=CSC3=NC2=O)c(C)n1-c1ccc(F)cc1 | – | – | –
CC(=O)Nc1cc(NC(=O)CSc2nnc(-c3ccco3)c(-c3ccco3)n2)ccc1C | – | 46 | –
